The values below come from PubChem BioAssay AID504527 (The Scripps Research Institute Molecular Screening Center, 2011).

A number with no mark means an inactive call. Activity calls are given as the source filed them.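 Rule for the calls: active = two or more serine hydrolases at least half inhibited, plus every target band half blocked in a general-probe test; inactive = under two enzymes half blocked, or any target band not.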

The nature of the assay: broad serine hydrolase inhibition in proteome, late-stage follow-up, selectivity assay for PAFAH2 inhibitor project, fluorescence, gel-based ABPP, powder samples (AID 504527). Particulars: BW5147 murine T-cell proteome, FP-Rh fluorescence, competitor test compound, probe FP-Rh, at 20 µM, active compounds read high.
As for `C#CCOCCOCCOCCN(Cc1ccccc1)C(=O)n1nccn1`, the number of serine hydrolases inhibited >=50% was 5 (active). The same measure for `C#CCOCCOCCOCCN(Cc1ccccc1)C(=O)n1ccnc1`: 0; for `C#CCOCCOCCOCCN(Cc1ccccc1)C(=O)n1ncc(-c2ccccc2)n1`: 8 (active). In the case of `C#CCOCCOCCOCCN(Cc1ccccc1)C(=O)n1nc2cccnc2n1` it was 7 (active). The same measure for `C#CCOCCOCCOCCN(Cc1ccccc1)C(=O)Oc1ccc([N+](=O)[O-])cc1`: 1.
